# Compounds with a hit are over-represented: about 1% of the library has one in this group of screens.
# GPT2 inhibitor: Primary qHTS assay for inhibitors of Glutamate pyruvate transaminase 2 (GPT2). Alanine aminotransferase 2 (Homo sapiens), Q8TD30. Recombinant GPT2, coupled pyruvate oxidase/HRP Amplex Red fluorescence. Potency, µM (titrated, usually from 57.7 µM), inactives show at the top dose activity change, negative = inhibition, hits mostly inhibitors. hit rate 0.25% among 100,000. AID 1671188, 2021; further: potency means the concentration at half of the fitted maximal effect; nearly all actives have a fitted effect of over 60% in size
#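 Recombinant GPT2 (10ng/uL) with 250uM a-KG and 2mM L-alanine, 30 min at room temperature, in HEPES pH 7.5 buffer. Pyruvate detected by pyruvate oxidase/HRP/Amplex Red fluorescence after 30 min in the dark; AOA (50uM) as positive control.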
# SNCA viab count: GF-AFC viability counterscreen for inhibitors of alpha-synuclein gene (SNCA) expression. HEK-293-SNCA-luc viability, GF-AFC fluorescence, 24 h. Potency, µM (highest dose often 57.1 µM), for inactives: at the highest dose activity change, negative = cytotoxicity, most hits filed as cytotoxic. hit rate 0.12% among 150,000. AID 1671193, 2021;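 further: potency means the concentration at half of the fitted maximal effect; 0% = DMSO-treated cells and -100% = medium-only wells without cells; nearly all actives have a fitted effect of over 30% in size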
#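 Cytotoxicity counterscreen: after 24 h compound treatment of genome-edited SNCA-luciferase HEK-293 cells, live-cell protease substrate GF-AFC read by fluorescence after 30 min; activity scaled between DMSO (0%) and medium-only (-100%), curves Hill-fitted.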
# IP6K1 inhibitor: Primary qHTS assay for small molecule inhibitors of Inositol hexaphosphate kinase 1 (IP6K1). hit rate 0.81% among 140,000. IP6K1 kinase, ADP-Glo luminescence, 2 h; stronger effect = lower value. activity change, % (series mostly up to about 58 µM); in the data active means activity change below about -25%
# Target sequence (Q92551 whole entry, looked up): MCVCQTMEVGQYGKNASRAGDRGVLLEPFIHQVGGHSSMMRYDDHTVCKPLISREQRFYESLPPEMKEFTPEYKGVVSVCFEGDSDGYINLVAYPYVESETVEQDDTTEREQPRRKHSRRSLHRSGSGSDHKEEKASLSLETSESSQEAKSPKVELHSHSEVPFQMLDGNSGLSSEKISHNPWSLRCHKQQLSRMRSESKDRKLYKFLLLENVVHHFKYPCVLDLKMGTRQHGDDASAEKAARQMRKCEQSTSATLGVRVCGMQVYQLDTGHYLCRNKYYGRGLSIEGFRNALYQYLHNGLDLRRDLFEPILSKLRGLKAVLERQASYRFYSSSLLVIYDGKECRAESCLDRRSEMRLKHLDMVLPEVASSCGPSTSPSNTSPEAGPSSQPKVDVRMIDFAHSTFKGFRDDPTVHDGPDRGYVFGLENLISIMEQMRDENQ
#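 ADP-Glo luminescence measures ADP made by human IP6K1 during a 2 h RT reaction with ATP/IP6 (mix at 1.3 mM/130 uM); top library doses 57.5 and 19.1 uM final.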
# SNCA expr inhib: Primary qHTS assay for inhibitors of alpha-synuclein gene (SNCA) expression; HEK-293 SNCA-luciferase knock-in, luminescence, 24 h; Potency, µM (highest dose often 57.2 µM), for the others: at the top dose activity change, negative = inhibition, most hits filed as inhibitors; hit rate 0.17% among 140,000;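 further: potency means the concentration at half of the fitted maximal effect; plate controls were DMSO cells for no effect and cell-free wells for full effect; nearly all actives have a fitted effect of over 45% in size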
# Active calls of the source: *; i = inactive; ? = inconclusive; / = not tested or not shown; ! = a repeat was not active; [ ] = another dose, or the depositor's remark. Unless noted, the call rests on the fitted dose curve; in most records, active means well fitted curve in the direction sought with a large enough effect; inconclusive means small, poorly fitted or top-dose-only effect, or another doubt; inactive means no such curve, though single readings can be large; an effect the other way counts as inactive or inconclusive. Unless noted, on the % scale 0 is the no-effect control and ±100 the full control effect.
SMILES,GPT2 inhibitor,SNCA viab count,IP6K1 inhibitor,SNCA expr inhib
COc1ccccc1C(=O)NC1CCN(Cc2cccc(-c3cccs3)c2)CC1,-2.2%,2.9%[12.5 µM],13.5,?
O=[N+]([O-])c1cc(-c2nc(-c3ccccc3)no2)ccc1N1CCCCC1,/,6.8%,7.7,10µM*
COc1ccc(NC(=O)CSc2n[nH]c(-c3ccccc3)n2)cc1Cl,/,-9.0%,-22.6,?
O=C1CCN(CC(O)Cc2ccccc2)c2ccccc2CN1C1CCCC1 (centres undefined),/,/,5.0,/
c1ccc(CN2CCNc3cnc(Nc4ccc(N5CCOCC5)cc4)cc3C2)cc1,?,?,-9.0,?
COc1ccc(OC(=O)c2nc(SCc3ccc(F)cc3)ncc2Cl)cc1,/,3.0%,-19.0,-7.6%
CCCNc1cc(N2CCC(CCC(=O)NCc3ccccc3)CC2)ncn1,-16.1%,12.2%,16.6,2.51µM*
O=C(c1ccoc1)N1CCC(Oc2ccccc2-c2nc(-c3ccccc3)no2)C1 (centres undefined),-1.9%,-7.9%,-9.0,?
Cc1ccccc1OC(=O)c1nc(SCc2ccccc2F)ncc1Cl,/,?,-12.8,2.8%
Cc1cc(C(=O)NCC2CC2)c2c(C3CCCNC3)noc2n1 (centres undefined),i,-5.6%,4.6,-19.3%
O=C(CN1C(=O)CCSc2ccc(S(=O)(=O)N3CCCC3)cc21)Nc1ccccc1Cl,/,2.9%,-1.1,15.0%
Cc1ccc(C)c(OCC(=O)c2ccc3c(c2)N(CCCC(=O)NC2CCCCC2)C(=O)CO3)c1,-14.6%,17.8µM*,-8.4,3.0%
Cc1noc(C)c1C(=O)N1CC(CN2C(=O)c3c(c(C)nn3-c3ccccc3)C2C2CC2)C1 (centres undefined),/,/,0.3,/
CCCNc1cc(N2CCC(CCC(=O)O)CC2)ncn1,i,2.1%,1.8,1.12µM*
O=C(c1ccc(N2CCCC2)nc1)N1CCC(N2CCOCC2)CC1,-21.3%,-13.5%,1.2,-17.9%
COc1cccc2nc(-c3cccs3)nc(NN3C(=O)C=C(C)C3=O)c12,-0.9%,29.9µM*!,-19.2,?
CC(C)CCNC(=O)CCC1CCCN(S(=O)(=O)c2cccc(F)c2)C1 (centres undefined),1.0%,0.6%,0.3,-1.3%
COc1cc(Br)c(Nc2nc(-c3c(C)nc4ncccn34)cs2)c(Br)c1,-11.6%,5.97µM*,-12.7,/
C/C=C(\C)C(=O)O[C@H]1C=C(CO)C(=O)[C@H](OC(C)=O)[C@H]1C(C)C,i,?,1.2,/
O=C(O)CCC1CCN(c2cc(NC3CC3)ncn2)CC1,i,-6.4%,1.8,1.12µM*
Cn1ncc2c(C(=O)NCc3ccccn3)cc(-c3cccc(F)c3)nc21,/,/,1.4,/
COC(=O)COc1ccc(-c2nnc(Nc3ccc(O)cc3)c3ccccc23)cc1,/,?,18.3,28.2µM*
COc1cccc(-n2nc(C(=O)O)cc2-c2ccc(C3CCCCC3)c(Cl)c2)c1,-5.0%,-14.6%,-38.2*,/
O=c1c(O)c(-c2ccc(O)cc2)oc2cc(O)cc(O)c12,24.3µM*,-16.7%,/,2.0%
O=C(NC1CCCN(Cc2ccc(-c3cncnc3)cc2)C1)c1ccccc1Cl (centres undefined),-1.7%,9.0%[12.5 µM],-0.3,-1.2%
SMILES,GPT2 inhibitor,SNCA viab count,IP6K1 inhibitor,SNCA expr inhib
CCNc1cc(N2CCC(CCC(=O)NCC3CC3)CC2)ncn1,i,11.7%,19.7,?
CCCNc1cc(N2CCC(CCC(=O)Nc3cccc(C)c3)CC2)ncn1,?,-2.0%,-0.8,2µM*
COc1ccc(CNC(=O)CCc2cn(Cc3cc(C)ccc3C)c3ccccc23)cc1OC,/,5.5%,32.4,?
Cc1nn2c(c1-c1ccccc1[S+](C)(=O)[O-])N(CCC(C)C)CCC2,2.9%[88.5 µM],?,16.8,3.16µM*
CCc1ccccc1NC(=O)C(CC)Oc1ccccc1-c1nnc(-c2ccccc2)o1 (centres undefined),/,?,22.8,8.91µM*
CCC(C)CC(=O)OC1C(=O)C(CO)=CC(O)C1C(C)C (centres undefined),i,18.9µM*,-7.5,/
COCC(=O)NC1CCN(Cc2ccc(-c3cc(F)ccc3OC)cc2)C1 (centres undefined),/,/,5.9,/
O=[S+]1([O-])c2ccccc2C(OCc2ccccc2)CN1c1c(Cl)cccc1Cl (centres undefined),/,/,7.9,/
CCN(CC)CCCNC(=O)c1ccc2c(c1)NC(=O)C(CS(=O)(=O)Cc1ccc(F)cc1Cl)N2 (centres undefined),/,7.4%,-10.2,6.2%
CCCOc1ccc(C2=NC(c3ccncc3)=Nc3ccc(C)cc3N2)cc1,/,-7.1%,-9.9,-7.0%
COC(=O)[C@@H]1CCCN1c1ccc(-c2nc(-c3ccccc3F)no2)cn1,-29.3%,-11.9%,3.4,11.2µM*
COc1ccc(F)cc1-c1ccc(CN2CCC(NC(=O)c3cccc(Cl)c3)C2)cc1 (centres undefined),/,/,-4.2,/
CCCNC(=O)CCC1CCN(c2cc(NCCC)ncn2)CC1,i,-1.0%,18.3,3.16µM*
CCOC(=O)Nc1ccc(NCc2ccc(F)cc2)nc1N,10µM*!,11.5%,-2.0,4.1%
CCCNc1cc(N2CCC(CCC(=O)NCC)CC2)ncn1,-1.7%,-14.7%,12.0,2.51µM*
Cc1ccc(-c2cc(N3CCCN(C(=O)c4cccc(N(C)C)c4)CC3)n[nH]2)cc1C,?,17.8µM*,-10.4,-27.1%
COc1ccc(-c2cc(C(=O)Oc3cccc(C)c3)c3ccccc3n2)cc1,/,0.3%,-12.0,35.9%
Cc1cc(C)c(CNC(=O)c2cc(-c3cnn(C)c3)cc3c2OCCN3C)c(=O)[nH]1,i,-6.2%[87.6 µM],-20.7,24.1%[87.6 µM]
Cc1cccc(C2CN(C)CCc3c2cc(O)c(O)c3Cl)c1 (centres undefined),7.08µM*,-12.3%,/,-21.8%
O=c1c(O)c(-c2ccc(O)c(O)c2)oc2cc(O)ccc12,?,18.3%,/,20.3%
CCOc1ccc(-n2nc3ccc(NC(=O)Cc4ccccc4)cc3n2)cc1,/,28.2µM*,-5.8,28.2µM*
Cc1cccc(-c2cccc(CN3CCC(NC(=O)Nc4ccc(Cl)cc4)CC3)c2)c1,-4.6%,?,-0.6,20µM*
COC(=O)/C=C/C(=O)N(O)CCCCNCc1ccc(COC(=O)Nc2cccc3ccccc23)cc1,i,23.8µM*,-3.4,/
CN(C)c1ccc(NC(=S)N[C@H]2CO[C@H]3[C@@H]2OC[C@H]3OC(=O)Nc2cccc3ccccc23)cc1,8.91µM*,-0.9%,4.0,83.6%
COC(=O)[C@]12CCC(C)(C)C[C@@H]1[C@@H]1C(=O)C=C3[C@@]4(C)C=C(C#N)C(=O)C(C)(C)[C@@H]4CC[C@@]3(C)[C@]1(C)CC2,i,13.6µM*,/,8.57µM*

# From PubChem BioAssay
